Screening results from PubChem.
In the library only some 3.6% were active in any assay of this set; here they are far more common.
DAT uptake mod = changed hDAT dopamine uptake under cocaine IC80, either direction, primary screen, cocaine antagonist project, cell-based, LLC-PK1 hDAT, [14C]-dopamine uptake, MLSMR; AID 449768, 2010; actives 1.3% (n = 110,000); LLC-PK1 hDAT cells, [14C]-dopamine uptake with cocaine IC80; actives deviate in either direction; Sodium-dependent dopamine transporter (Homo sapiens), Q01959; B-score at 10 µM;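 active = Z score or B-score, a plate-position-corrected score, falls beyond the plate's 99.7% confidence bounds, in either direction; inactive = both scores lie inside the 99.7% bounds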;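 also: scored against the spread of the other compound wells on the same plate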
Target sequence (Q01959 whole entry, looked up): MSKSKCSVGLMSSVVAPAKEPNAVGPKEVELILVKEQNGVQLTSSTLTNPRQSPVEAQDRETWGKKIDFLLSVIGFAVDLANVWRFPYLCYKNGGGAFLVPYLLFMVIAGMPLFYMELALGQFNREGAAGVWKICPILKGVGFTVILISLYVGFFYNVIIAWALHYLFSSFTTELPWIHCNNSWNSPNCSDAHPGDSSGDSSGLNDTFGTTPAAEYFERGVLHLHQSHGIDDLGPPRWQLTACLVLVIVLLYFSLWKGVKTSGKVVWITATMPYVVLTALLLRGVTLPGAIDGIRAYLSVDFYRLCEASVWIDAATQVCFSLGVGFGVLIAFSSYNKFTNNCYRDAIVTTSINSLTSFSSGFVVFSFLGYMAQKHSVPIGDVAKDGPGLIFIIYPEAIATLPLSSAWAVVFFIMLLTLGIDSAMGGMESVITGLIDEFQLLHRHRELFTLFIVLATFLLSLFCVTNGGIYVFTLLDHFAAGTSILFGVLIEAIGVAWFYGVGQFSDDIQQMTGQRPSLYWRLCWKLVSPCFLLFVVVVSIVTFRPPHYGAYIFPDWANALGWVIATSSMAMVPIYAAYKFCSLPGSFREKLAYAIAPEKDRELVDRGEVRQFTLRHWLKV
PTEN del growth = growth suppression of PTEN-null HCT116, primary screen, cell-based, CellTiter-Glo. HCT116 PTEN-null viability, 60 h; stronger effect = lower value. viability, % at 10 µM. actives 1.2% (n = 140,000). AID 827, 2007;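 active = viability at or below a set limit, 4 SD under the median of all tested compounds, cut at about 3.7% in these data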;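 also: PTEN knockout HCT116 line with beta catenin targeted HCT116 as companion control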
bCat KO growth = primary screen for growth suppressors in beta-catenin knockout HCT116 cells (colon tumor, human). viability, % at 10 µM. actives 1.5% (n = 140,000). HCT116 beta-catenin knockout viability, CellTiter-Glo, 60 h; stronger effect = lower value;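 active = viability at or under a set limit, the compound median less 4 SD, cut at about 6% in these data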;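 also: 0% = Hyamine 1622 control at 20 µM and 100% = untreated cell control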
WT yeast gro inh = growth inhibition of WT strain, primary screen, mitochondrial fusion inhibitor project, WT and mutant strains, chemical genetic; actives 2.1% (n = 190,000); AID 1362, 2008; mitochondrial fusion phenotypic screen; inhibition, % at 10 µM; in the data active = inhibition above about 58%; tested in S. cerevisiae
* marks the source's active call; other numbers are inactive results.

How did CC(C)COc1ccc(C(=O)NCc2ccco2)cc1 do in these assays?
DAT uptake mod: -7.8*; PTEN del growth: 92; bCat KO growth: 112; WT yeast gro inh: 13

Results for O=C(NCC(c1cccnc1)N1CCOCC1)c1ccco1 (centres undefined) ?
DAT uptake mod: 0.18; PTEN del growth: 99; bCat KO growth: 93; WT yeast gro inh: 71*

Results for Cc1ccc(NC(=O)COc2ccccc2CNC(C)(C)CC(C)(C)C)cc1 ?
DAT uptake mod: 0.48; PTEN del growth: 1.8*; bCat KO growth: 1.4*; WT yeast gro inh: 35

How did CC(C)Cc1nc(NCCN2CCOCC2)c(C#N)c2c1COC(C)(C)C2 do in these assays?
DAT uptake mod: 0.29; PTEN del growth: 80; bCat KO growth: 80; WT yeast gro inh: 2

What do the screens show for `Cc1cc(N2CCCC2=O)cc(C)c1S(=O)(=O)NCCOc1ccc(C(C)(C)C)cc1`?
DAT uptake mod: -2.8*; PTEN del growth: 25; bCat KO growth: 22; WT yeast gro inh: 51

What do the screens show for `O=c1[nH]ncc(N2CCN(Cc3ccccc3)CC2)c1Cl`?
WT yeast gro inh: -17

How did O=C(Nc1ccc(Cl)cc1)NC1CCCCC1Cc1ccco1 (centres undefined) do in these assays?
DAT uptake mod: -1.6; PTEN del growth: 53; bCat KO growth: 61; WT yeast gro inh: 75*

How did COc1ccccc1N1CCN(c2nc(C)nc3c2oc2ccccc23)CC1 do in these assays?
DAT uptake mod: 0.0098; PTEN del growth: 20; bCat KO growth: 17; WT yeast gro inh: 75*

How did COc1ccc(/C=C/C(=O)N2CCN(c3ccccn3)CC2)c2ccccc12 do in these assays?
WT yeast gro inh: 62*

What do the screens show for `COc1ccc(C2c3c(ccc4ccccc34)Oc3ncn4nc(-c5ccco5)nc4c32)cc1` (centres undefined)?
PTEN del growth: 78; bCat KO growth: 92; WT yeast gro inh: -6

Results for Cc1ccc(C)c(NC(=O)C2=CCN(S(=O)(=O)c3ccc(F)cc3)CC2)c1 ?
PTEN del growth: 100; bCat KO growth: 92; WT yeast gro inh: -8

Results for COc1ccc(NC(=O)c2ccccc2NS(=O)(=O)c2ccc(C)cc2)c([N+](=O)[O-])c1 ?
PTEN del growth: 84; bCat KO growth: 95; WT yeast gro inh: 3

How did CC(=Nc1ccccc1)C1=C(O)COC1=O do in these assays?
DAT uptake mod: -0.33; PTEN del growth: 119; bCat KO growth: 108; WT yeast gro inh: -4

What do the screens show for `Cc1cc(C)nc(NC(=O)Cc2ccc([N+](=O)[O-])cc2)c1`?
PTEN del growth: 91; bCat KO growth: 99; WT yeast gro inh: 24

How did O=C(Nc1ccc(F)cc1)N1CCC(c2nc3c(nnn3Cc3ccccc3Cl)c(=O)[nH]2)CC1 do in these assays?
WT yeast gro inh: -8

How did Oc1[nH]c2ccccc2c1N=Nc1nc2ccccc2s1 do in these assays?
PTEN del growth: 1.6*; bCat KO growth: 1.3*; WT yeast gro inh: 12

Results for O=C(CN1CCCCC1)N1CCCc2ccccc21 ?
DAT uptake mod: -0.092; PTEN del growth: 90; bCat KO growth: 84; WT yeast gro inh: -13

What do the screens show for `CCOc1ccc(NC(=O)C[n+]2ccc(N(C)C)cc2)cc1`?
PTEN del growth: 88; bCat KO growth: 77; WT yeast gro inh: -6

How did CO/N=C/c1c(C(=O)OC)nn(-c2ccccc2)c1Cl do in these assays?
WT yeast gro inh: 6

How did O=C(COC(=O)c1ccccc1Br)NCCC1=CCCCC1 do in these assays?
WT yeast gro inh: -11

What do the screens show for `COC(=O)C1=C(Nc2ccc(C)cc2)C=C(C)C(C(=O)OC)C1c1ccc(OC)cc1` (centres undefined)?
DAT uptake mod: 1.6; PTEN del growth: 29; bCat KO growth: 29; WT yeast gro inh: 70*

How did Cc1c(NC(=O)CN2C(=O)NC(CCc3ccccc3)C2=O)c(=O)n(-c2ccccc2)n1C (centres undefined) do in these assays?
WT yeast gro inh: 1

Results for COc1ccc(NC(=O)Cn2ncc(Cl)c(Cl)c2=O)cc1S(=O)(=O)N1CCOCC1 ?
PTEN del growth: 0.6*; bCat KO growth: 0.9*; WT yeast gro inh: -6

What do the screens show for `CN1CCN(C(=O)CN(C)S(=O)(=O)c2ccc3ccccc3c2)CC1`?
WT yeast gro inh: 10

How did CCNC(=O)Nn1c(-c2ccccc2)nc2ccccc2c1=O do in these assays?
DAT uptake mod: -0.096; PTEN del growth: 92; bCat KO growth: 90; WT yeast gro inh: 35

Results for CN1CCCN(C(=O)CC(c2ccccc2)c2ccccc2)CC1 ?
WT yeast gro inh: 2

What do the screens show for `O=C(Nc1cccc(F)c1)c1cc(S(=O)(=O)NCCC2=CCCCC2)ccc1F`?
PTEN del growth: 31; bCat KO growth: 15; WT yeast gro inh: 60*

What do the screens show for `FC(F)(F)c1cc(-c2ccccc2)nc(NC2CCCC2)n1`?
DAT uptake mod: 0.33; PTEN del growth: 107; bCat KO growth: 92; WT yeast gro inh: 86*

How did COC(=O)Nc1ccc(S(=O)(=O)N2CCCC(C(=O)N3CCC(C)CC3)C2)cc1 (centres undefined) do in these assays?
WT yeast gro inh: 16

How did CC[n+]1c(/C=C/C=C/N(C(C)=O)c2ccccc2)sc2cc(OC)ccc21 do in these assays?
PTEN del growth: 4; bCat KO growth: 6.0*; WT yeast gro inh: 25

Results for COc1cccc(NC(=O)c2ccc3c(c2)N(CC(=O)N2CCCCC2)C(=O)C(C)(C)O3)c1 ?
DAT uptake mod: 3.1*; PTEN del growth: 88; bCat KO growth: 94; WT yeast gro inh: -10

What do the screens show for `O=C(Nc1ccccc1)Nc1cc(Cl)cc(Cl)c1`?
DAT uptake mod: -1.8; PTEN del growth: 2.2*; bCat KO growth: 2.0*; WT yeast gro inh: 89*

How did Cc1nn2c(N3CCN(c4ccccn4)CC3)cc(C(C)C)nc2c1-c1ccccc1 do in these assays?
DAT uptake mod: -0.49; PTEN del growth: 104; bCat KO growth: 104; WT yeast gro inh: 97*

How did O=C(N/N=C/c1ccc([N+](=O)[O-])o1)c1cc(-c2ccncc2)nc2ccccc12 do in these assays?
DAT uptake mod: 0.038; PTEN del growth: 3.3*; bCat KO growth: 2.8*; WT yeast gro inh: -9

Results for O=C(COc1ccc(S(=O)(=O)N2CCCCC2)cc1)NCC1CCCO1 (centres undefined) ?
WT yeast gro inh: 5

Results for O=C1CCC(=O)N1CCC(c1ccc(F)cc1)c1ccco1 (centres undefined) ?
DAT uptake mod: -0.39; PTEN del growth: 101; bCat KO growth: 96; WT yeast gro inh: 18

How did COc1ccc(C(=O)/C=C/c2ccc(O)cc2)cc1 do in these assays?
DAT uptake mod: 0.002; WT yeast gro inh: 4

Results for COc1ccccc1N=Nc1nc(-c2ccccc2)c(-c2ccccc2)[nH]1 ?
PTEN del growth: 79; bCat KO growth: 72; WT yeast gro inh: 64*

How did COc1cc(Nc2nc(-c3ccccc3)c3cc(C)ccc3n2)cc(OC)c1OC do in these assays?
PTEN del growth: 45; bCat KO growth: 72; WT yeast gro inh: 73*

What do the screens show for `Clc1ccccc1-c1nnc2sc(C3COc4ccccc4O3)nn12` (centres undefined)?
DAT uptake mod: 1.6; PTEN del growth: 94; bCat KO growth: 95; WT yeast gro inh: 13

How did CSCCC(NC(=O)COc1ccccc1)C(=O)O (centres undefined) do in these assays?
WT yeast gro inh: 6
